Measured values reported in PubChem BioAssay (NCI).
Compounds without any hit were thinned out: in the full panel of roughly 79,000, 15% have a hit. Unmarked numbers belong to inactive results. The source made the active and inactive calls. Cut-off read from the data, not from the text of the source: active = growth inhibition above about 70%; inactive = the rest.

How the values were obtained:
[1] = NCI Yeast Anticancer Drug Screen. Data for the rad50 strain (AID 155);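 note: 0% = growth of vehicle-only cultures of the same strain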; conditions: S. cerevisiae rad50 strain growth inhibition, stronger effect = higher value
Procedure, shortened: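 Genetically altered yeast (DNA repair pathway); compound treatment; growth inhibition vs vehicle ctrl.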

[2] = NCI Yeast Anticancer Drug Screen. Data for the mec2-1 strain (AID 157); conditions: S. cerevisiae mec2-1 strain, stronger effect = higher value
Procedure, shortened: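 Using mec2-1 yeast: add compound, measure growth, express inhibition versus vehicle-treated cultures.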

[3] = NCI Yeast Anticancer Drug Screen. Data for the sgs1 mgt1 strain (AID 161);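 note: 0% = growth of cultures given vehicle only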; conditions: S. cerevisiae sgs1 mgt1 strain, stronger effect = higher value
Procedure, shortened: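 Percent growth inhibition was derived by comparing compound-exposed mutant yeast with vehicle-exposed cultures. The strain carries alterations in DNA damage repair.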

[4] = NCI Yeast Anticancer Drug Screen. Data for the cln2 rad14 strain (AID 165);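 note: 0% = growth equal to vehicle treated cultures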; conditions: S. cerevisiae cln2 rad14 strain, stronger effect = higher value
Procedure, shortened: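 Yeast strain cln2 rad14, bearing defects in cell cycle control and DNA repair, serves as the test system; values reflect growth inhibition compared with vehicle.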

[5] = NCI Yeast Anticancer Drug Screen. Data for the bub3 strain (AID 167); conditions: S. cerevisiae bub3 mutant strain, stronger effect = higher value
Procedure, shortened: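 Yeast carrying a defined mutation is treated with each compound, and growth is compared with that of vehicle-exposed cells to give inhibition.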

[6] = NCI Yeast Anticancer Drug Screen. Data for the mlh1 rad18 strain (AID 175); conditions: S. cerevisiae mlh1 rad18 strain growth inhibition, stronger effect = higher value
Procedure, shortened: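 Steps: expose repair-defective yeast to compound; measure growth; express inhibition against vehicle-treated controls.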

[7] = at 5.0 µM (retest, dose inferred, filed as 0.5)
[8] = at 50.0 µM (retest, dose inferred, filed as 5.0)

SMILES | growth inhibition [1, 7] | growth inhibition [1, 8] | growth inhibition ([1]; at 50.0 µM) | growth inhibition [2, 7] | growth inhibition [2, 8] | growth inhibition ([2]; at 50.0 µM) | growth inhibition [3, 7] | growth inhibition [3, 8] | growth inhibition ([3]; at 50.0 µM) | growth inhibition [4, 7] | growth inhibition [4, 8] | growth inhibition ([4]; at 50.0 µM) | growth inhibition [5, 7] | growth inhibition [5, 8] | growth inhibition ([5]; at 50.0 µM) | growth inhibition [6, 7] | growth inhibition [6, 8] | growth inhibition ([6]; at 50.0 µM)
Cc1cc(N(CCOS(C)(=O)=O)CCOS(C)(=O)=O)ccc1C=Nc1ccccc1C(=O)O | 7% | 76% (active) | 83.5% (active) | 15% | 66% | 74.3% (active) | 4% | 62% | 79.8% (active) | 4% | 57% | 68.2% | -2% | 31% | 38.5% | 28% | 91% (active) | 95.1% (active)
Cc1ccccc1NC(=O)Cc1csc(N=Nc2c(O)[nH]c3ccccc23)n1 | 18% | 17% | -33.6% | 1% | 1% | -42.9% | 1% | -2% | -6.95% | 9% | -6% | -12.1% | 25% | 25% | -11.1% | 15% | 17% | -27.7%
C1CCC2CC3(CCNCC3)CCC2C1 (stereo unspecified) | 14% | 55% | 75.2% (active) | 9% | 55% | 55.4% | 16% | 79% (active) | 88.4% (active) | 12% | 82% (active) | 83.7% (active) | 11% | 66% | 86.8% (active) | 9% | 73% (active) | 92% (active)
CCOC(=O)Nc1nc2ccc(Cn3cccc3)cc2[nH]1 | 25% | 31% | 17.8% | 19% | 22% | -12.5% | 24% | 24% | 10.9% | 33% | 24% | 6.05% | 22% | 24% | -1.9% | 25% | 23% | -0.95%
CC1=C(C(=O)OCCO[N+](=O)[O-])C(c2cccc([N+](=O)[O-])c2)C(C(=O)OC(C)C)=C(C)N1 (stereo unspecified) | 13% | 91% (active) | 79.2% (active) | 10% | 92% (active) | 83% (active) | -22% | 91% (active) | 87.5% (active) | -3% | 87% (active) | 81.5% (active) | -3% | 88% (active) | 85.3% (active) | 12% | 95% (active) | 71% (active)
C/C=C\C(/C=C/C)(C(=O)OCCN(C)C)C(/C=C\C)(/C=C/C)C(=O)OCCN(C)C (stereo unspecified) | 5% | 97% (active) | 98% (active) | 2% | 97% (active) | 96.8% (active) | 5% | 96% (active) | 95.8% (active) | 2% | 97% (active) | 96.5% (active) | 2% | 95% (active) | 95.4% (active) | 3% | 97% (active) | 97% (active)
ClC(Cl)(Cl)C1=CC2c3ccccc3C1c1ccccc12 | -14% | 91% (active) | 89.7% (active) | 0% | 91% (active) | 21.6% | -7% | 91% (active) | 87.8% (active) | -3% | 90% (active) | 22.8% | -9% | 92% (active) | 28.7% | -6% | 92% (active) | 89.5% (active)
CC(C)(c1cc(Br)c(O)c(Br)c1)c1cc(Br)c(O)c(Br)c1 | 76% (active) | 97% (active) | 87.2% (active) | 82% (active) | 99% (active) | 90.7% (active) | 85% (active) | 98% (active) | 87.9% (active) | 81% (active) | 99% (active) | 89.5% (active) | 88% (active) | 98% (active) | 87.5% (active) | 93% (active) | 97% (active) | 87.5% (active)
COc1ccccc1C1C(Cl)C(=O)N1n1cnc2ccccc2c1=O (stereo unspecified) | -12% | -12% | 83.9% (active) | -29% | 7% | 49.4% | -11% | 2% | 84.5% (active) | 15% | 16% | 62.3% | 9% | 55% | 83.2% (active) | -5% | -3% | 76.8% (active)
O=C(C[P+](c1ccccc1)(c1ccccc1)c1ccccc1)c1ccc(Br)cc1 | 67% | 96% (active) | 98.8% (active) | 53% | 98% (active) | 97.4% (active) | 82% (active) | 99% (active) | 96.8% (active) | 22% | 96% (active) | 95.9% (active) | 62% | 97% (active) | 97.7% (active) | 69% | 97% (active) | 96% (active)
CC1CCCCC12C(C#N)(C#N)C2(C#N)C#N (stereo unspecified) | 22% | 90% (active) | 99.2% (active) | 30% | 97% (active) | 99.3% (active) | 33% | 97% (active) | 99.5% (active) | 8% | 89% (active) | 99.2% (active) | 43% | 97% (active) | 99.4% (active) | 41% | 98% (active) | 99.3% (active)
CCN(CC)CCNc1ccc(C)c2sc3cccc(O)c3c(=O)c12 | 86% (active) | 99% (active) | 99.2% (active) | 3% | 72% (active) | 99.7% (active) | 15% | 96% (active) | 99.5% (active) | 2% | 85% (active) | 55.5% | 10% | 96% (active) | 99.5% (active) | 12% | 99% (active) | 99.3% (active)
